Tb PFK inh-1 – blocks T. brucei phosphofructokinase; actives 0.17% (n = 330,000); T. brucei PFK, ADP-Glo luminescence; O15648; Potency, µM (highest dose often 57.5 µM), for the others: at the top dose activity, negative = inhibition, usual class: inhibitors; AID 485367;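 also: potency is read from the fitted curve at half-maximal effect; 0% = uninhibited 1x PFK enzyme wells and -100% = no-enzyme wells; nearly all actives have a fitted effect of over 60% in size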
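Compounds were pin-transferred as a titration series up to 57 uM into substrate buffer (0.5 mM F6P, 0.1 mM ATP, pH 8.0), then 1.25 nM PFK was added and reactions ran 45 min before ADP-Glo detection.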
Menin-MLL TR inh – inhibitors of human menin-MLL interaction, mutant MLL peptide | Menin + Texas Red MLL mutant peptide, fluorescence polarization | Potency, µM (series often up to 61.6 µM), without a hit: at the highest dose FP activity change, negative = inhibition, actives largely listed as inhibitors | actives 0.23% (n = 270,000) | AID 1768; active = well fitted inhibition curve with a large enough effect in the polarisation, with a control signal flat, not every such curve was filed as active; inconclusive = small, poorly fitted or top-dose-only effect, or effect the other way, or a change in a side signal; inactive = no such curve, though single readings can be large or run the other way; the % refers to the polarisation; also: potency is read from the fitted curve at half-maximal effect; % of control where 0% means no effect
Target sequence (O00255 whole entry, looked up): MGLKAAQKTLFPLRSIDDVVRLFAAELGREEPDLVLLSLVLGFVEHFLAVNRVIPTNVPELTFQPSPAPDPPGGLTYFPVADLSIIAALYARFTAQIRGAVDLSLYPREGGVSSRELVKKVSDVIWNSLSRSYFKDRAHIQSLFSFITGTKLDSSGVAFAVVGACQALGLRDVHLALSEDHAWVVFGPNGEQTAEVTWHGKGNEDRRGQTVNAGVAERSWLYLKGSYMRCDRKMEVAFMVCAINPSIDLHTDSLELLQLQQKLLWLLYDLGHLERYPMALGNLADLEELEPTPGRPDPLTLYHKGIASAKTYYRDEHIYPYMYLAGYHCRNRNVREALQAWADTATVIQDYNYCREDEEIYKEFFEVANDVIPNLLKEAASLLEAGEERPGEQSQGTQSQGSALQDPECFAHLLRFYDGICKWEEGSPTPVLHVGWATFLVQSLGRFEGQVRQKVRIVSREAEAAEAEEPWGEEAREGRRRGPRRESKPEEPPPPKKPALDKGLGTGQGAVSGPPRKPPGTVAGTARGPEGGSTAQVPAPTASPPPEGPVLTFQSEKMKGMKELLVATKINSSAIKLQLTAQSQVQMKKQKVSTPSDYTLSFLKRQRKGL
Menin MLL FP FL – menin-MLL binding inhibition, fluorescein peptide; FP activity change, % at 61.4 µM; 290,000 tested, under 10 active; Fluorescence polarization, fluorescein-MLL peptide displacement from menin; active = well fitted curve in the direction sought with a large enough effect in the polarisation, not every such curve was filed as active; inconclusive = small, poorly fitted or top-dose-only effect, or effect the other way, or a change in a side signal; inactive = no such curve, though single readings can be large or run the other way; the % refers to the polarisation; also: % of control where 0% means no effect
MLL CXXC-DNA inh – MLL CXXC-DNA interaction inhibition; MLL-CXXC / FITC-HOXA9 DNA fluorescence polarization; actives 0.037% (n = 290,000); AID 2662; Potency, µM (series often up to 115 µM), without a hit: at the highest dose activity change, negative = inhibition, usual class: inhibitors; Q03164; active = well fitted inhibition curve with a large enough effect in the polarisation, with a control signal flat, not every such curve was filed as active; inconclusive = small, poorly fitted or top-dose-only effect, or effect the other way, or a change in a side signal; inactive = no such curve, though single readings can be large or run the other way; the % refers to the polarisation; also: potency is read from the fitted curve at half-maximal effect
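Steps: dispense CXXC domain solution (7 uM) → pin compounds or unlabeled HOX-A9 DNA control → 5 min ambient → add FLSN-HOX-A9 solution (50 nM) → spin → 30 min ambient → fluorescence polarization. Tris pH 7.5/NaCl/DTT/BSA buffer.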
RGS12 GoLoco inh – RGS12 GoLoco-Gai1 interaction inhibition; Potency, µM (titrated, usually from 61.6 µM), for inactives: top-dose activity, negative = inhibition, most hits filed as inhibitors; Gai1:RGS12 GoLoco peptide FP, rhodamine, 10 min; P63096; actives 0.44% (n = 230,000); active = well fitted inhibition curve with a large enough effect, not every such curve was filed as active; inactive = no such curve, though single readings can be large or run the other way; also: potency is read from the fitted curve at half-maximal effect; % is scaled to controls: 0 for no effect and ±100 for the full control effect; nearly all actives have a fitted effect of over 30% in size
TbPFK ATP – inhibits T. brucei PFK measured by ATP depletion. shares compounds with Tb PFK inh-1. Tb PFK enzyme, ATP depletion, Kinase-Glo Plus luminescence. actives 47% (n = 1,100). AID 504636. Potency, µM (top dose mostly 57.5 µM), for the others: top-dose inhibition; calls by dose curve; also: potency is read from the fitted curve at half-maximal effect; nearly all actives have a fitted effect of over 60% in size
Tb PFK inh-2 – validation of T. brucei phosphofructokinase inhibitors; shares compounds with Tb PFK inh-1; purified T. brucei PFK, ADP-Glo luminescence, 45 min; Potency, µM (highest dose often 57.5 µM), inactives show top-dose activity change, negative = inhibition, actives largely listed as inhibitors; actives 41% (n = 1,100); AID 504637;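 also: potency is read from the fitted curve at half-maximal effect; plate controls were full PFK enzyme control for no effect and no enzyme control for full effect; nearly all actives have a fitted effect of over 60% in size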
* marks the source's active call; other numbers are inactive results; ? = inconclusive; / = no result shown; [ ] = remark or other dose. A selection: hits, their analogues and other compounds. The true share with any hit is near 0.43%. Unless noted, calls follow the shape of the dose curve; as a rule, active = well fitted inhibition curve with a large enough effect; inconclusive = small, poorly fitted or top-dose-only effect, or effect the other way; inactive = flat fitted curve, though single readings scatter.

SMILES	Tb PFK inh-1	Menin-MLL TR inh	Menin MLL FP FL	MLL CXXC-DNA inh	RGS12 GoLoco inh	TbPFK ATP	Tb PFK inh-2
O=S(=O)(Nc1ccccc1F)c1cccc(NC(=S)NCCN2CCOCC2)c1	7.57µM*	/	/	/	/	2.39µM*	3.79µM*
CSc1nc(=S)c2[nH]c(=S)[nH]c2[nH]1	?	?	-8.5	12.1%	-27.1%	5.36µM*	19µM*
NC(C(=O)O)c1cc(O)cc(O)c1 (configuration not stated)	/	/	/	/	11.1%	/	/
O=C(NNS(=O)(=O)c1ccccc1F)c1cc(-c2ccccc2)n[nH]1	?	/	-1.2	-0.9%	2.9%	-28.6%	?
CC#CCN1c2ccccc2[C@]23C[C@@H](C(=O)OC)N(S(=O)(=O)c4ccc(Br)cc4)C2=NC(C(=O)OC)=C(C(=O)OC)[C@H]13	/	-2.7%[11.7 µM]	-2.1[11.7 µM]	/	-1.8%[14.2 µM]	/	/
CC(=O)Nc1ccc(NC(=O)c2ccc(Cn3cc(Cl)cn3)cc2)cc1	?	?	-0.9	22.7%	8.3%	/	/
COc1ccc2[nH]c3c(=O)n(CCCCC(=O)NCCN4CCCC4)c(=S)[nH]c3c2c1	?	5.7%	0.7	14.1%	-8.6%	?	?
COc1ccc(/C=C/C(=O)Nc2ccccc2C(=O)O)cc1	?	?	2.3	3.8%	9.4%	-30.9%	?
Cc1ccc(NCc2ccc(O)c3ncccc23)cc1	?	?	-2.2	10.7%	-22.9%	18.1%	-10.7%
CNCc1ccccc1Sc1cc(O)ccc1O	?	0.3%	5.5	8.3%	4.47µM*	3.38µM*	8.49µM*
COc1cc(-c2cc(=O)c3c(O)c(OC)c(OC)c(O)c3o2)ccc1O	?	?	0.2	21.0%	0.4%	6.01µM*	9.53µM*
O=C(NCCc1ccc(F)cc1)Nc1ccc([N+](=O)[O-])cc1	?	/	/	12.2%	/	?	?
O=C(NCc1cccnc1)Nc1ccc(Cl)cc1Cl	-8.3%	/	/	-9.6%	/	/	/
Cc1nc(SCc2ccc(O)c([N+](=O)[O-])c2)c([N+](=O)[O-])[nH]1	?	/	4.6	-21.7%	6.1%	6.1%	-2.0%
COc1ccc(C2=Nn3c(nnc3-c3ccccc3OC)SC2)c(OC)c1	/	-8.3%	-5.2	/	/	/	/
O=c1oc2ccccc2c2c1C1O[C@](c3ccsc3)(Cc3ccccc31)O2	-0.4%[11.5 µM]	?	7.1[11.7 µM]	-8.0%[23 µM]	/	/	/
C=C[C@@]1(C)CC[C@H](O)[C@H]2C(=O)CCC[C@@H]21	/	13.4%	-0.1	/	6.0%	/	/
Cc1ccc(C)c(OCC(=O)Nc2cc(C(=O)O)cc(C(=O)O)c2)c1	?	6.1%	-0.8	-0.6%	7.1%	/	/
Cc1cc[n+](-c2[nH]c(=O)sc2/C=N/N=C(\[O-])c2ccccc2)cc1	?	/	2.0	24.9%	11.8%	/	/
Cc1cc(C)n2nc3nc(N4CCCCC4)nc(-c4ccco4)c3c2n1	?	-2.0%	3.4	-16.5%	25.3%	8.6%	-1.7%
COc1cc(O)c2c(=O)c3c(O)ccc(O)c3oc2c1	?	/	/	/	/	?	?
CCOC(=O)N(C)OC(=O)Nc1ccc(Cl)c(Cl)c1	1.51µM*	28.9%	0.0	103.1%	-1.6%	23.9µM*	?
O=C(NNc1ccccc1[N+](=O)[O-])Nc1ccc(Cl)c(Cl)c1	12µM*	?	12.9	7.2%	18.3%	?	-15.6%
CCN(CC)S(=O)(=O)c1ccc(N(C)C)c(NC(=O)CSCc2c(C)noc2C)c1	-16.6%	/	/	-13.9%	/	/	/
OC1(c2ccc(Cl)c(C(F)(F)F)c2)CCN(CCCC(c2ccc(F)cc2)c2ccc(F)cc2)CC1	/	17.8%	2.1	/	/	/	/
Cc1ccc(/C=c2\sc3nc(-c4ccco4)nn3c2=O)o1	21.3µM*	?	?	-1.8%	120.1%	?	?

Source: PubChem
